Counter-ions that a name gives are not always drawn. ± gives the standard deviation of the averaged measurements.
Each molecule was assayed on CLZ3 (HCA2 human fibroblast dual HR-NHEJ reporter) (assay: NHEJ repair efficiency (GFP+ cells) relative to control (log10 fold); higher = more non-homologous end joining). Conditions: 5 µM; doxycycline 0.5 ug/mL.
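Note: compound given one day ahead of doxycycline, which switches on I-SceI endonuclease to cut the chromosomally integrated reporter and create DSBs.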

| SMILES | NHEJ repair efficiency (log10) |
| --- | --- |
| COc1ccc2c(c1OC)CN(C)CCc1cc3c(cc1C(=O)C2)OCO3 [Allocryptopine] | 0.0337 |
| C[C@]1(O)C[C@@H](O)[C@]2(O)C=CO[C@@H](O[C@H]3O[C@H](CO)[C@@H](O)[C@H](O)[C@H]3O)[C@@H]21 [Harpagide] | 0.0851 |
| CC(C)=CCOc1c2ccoc2cc2oc(=O)ccc12 [Isoimperatorin] | -0.032 ± 0.014 |
| CC(CC(=O)C[C@@H](C)[C@H]1CC(=O)[C@@]2(C)C3=C(C(=O)[C@@H](O)[C@]12C)[C@@]1(C)CC[C@H](O)C(C)(C)[C@@H]1C[C@@H]3O)C(=O)O (some centres undefined) [Ganoderic Acid G] | 0.055 |
| O=C1/C(=C2\Nc3ccccc3C2=O)Nc2ccccc21 [Indigotin] | 0.00962 |
| CC1(C)[C@@H](O[C@H]2O[C@H](C(=O)O)[C@@H](O)[C@H](O)[C@H]2O[C@@H]2O[C@H](C(=O)O)[C@@H](O)[C@H](O)[C@H]2O)CC[C@]2(C)[C@H]3C(=O)C=C4[C@@H]5C[C@@](C)(C(=O)O)CC[C@]5(C)CC[C@@]4(C)[C@]3(C)CC[C@@H]12 [Monoammonium Glycyrrhizinate] | 0.137 |
| C=C1CCC[C@]2(C)C=C3OC(=O)C(C)=C3C[C@@H]12 [Atractylenolide I] | 0.0524 |
| COc1cccc(OC)c1C(=O)OCc1cc(O)ccc1O[C@@H]1O[C@H](CO)[C@@H](O)[C@H](O)[C@H]1O [Curculigoside] | 0.0105 |
| O=C(O)c1cc(O)c(O)c(O)c1 [Gallic acid] | 0.0481 |
| CC(C)(O)CC[C@@H](O)C(C)(O)[C@H]1CC[C@@]2(O)C3=CC(=O)[C@@H]4C[C@@H](O)[C@@H](O)C[C@]4(C)[C@H]3CC[C@]12C (stereo partly drawn) [Β-Hydroxyecdysone] | -0.034 |
| O=C1Nc2ccccc2/C1=C1/Nc2ccccc2C1=O [Indirubin] | -0.0691 |
| C[C@@H]1O[C@@H](OC[C@H]2O[C@@H](Oc3cc(O)c4c(c3)O[C@H](c3ccc(O)c(O)c3)CC4=O)[C@H](O)[C@@H](O)[C@@H]2O)[C@H](O)[C@H](O)[C@H]1O [Eriocitrin] | 0.00276 |
| CC(C)=CCc1c(-c2ccc(O)cc2O)oc2c([C@H]3C=C(C)C[C@@H](c4ccc(O)cc4O)[C@@H]3C(=O)c3ccc(O)cc3O)c(O)cc(O)c2c1=O [Kuwanon G] | 0.0109 |
| C[C@H](CCC(=O)O)[C@H]1CC[C@H]2[C@@H]3[C@H](O)C[C@@H]4C[C@H](O)CC[C@]4(C)[C@H]3CC[C@]12C [Chenodeoxycholic Acid] | -0.124 |
| COc1ccc2cc3[n+](cc2c1OC)CCc1cc2c(cc1-3)OCO2 [Berberine hydrochloride] | -0.127 |
| O[C@@H]1[C@@H](O)[C@@H](OC/C=C/c2ccccc2)O[C@H](CO[C@@H]2OC[C@H](O)[C@H](O)[C@H]2O)[C@H]1O [Rosavin] | 0.0495 |
| COc1cc2oc(=O)ccc2c(OC)c1C[C@@H](O)C(C)(C)O [Toddalolactone] | 0.0484 |
| COC(=O)C1=CO[C@@H](O[C@@H]2O[C@H](CO)[C@@H](O)[C@H](O)[C@H]2O)[C@H]2[C@@H]1[C@H](O)C[C@]2(C)OC(C)=O [8-O-Acetyl Shanzhiside Methyl Ester] | -0.0953 |
| C[C@H]1O[C@@H](O[C@H]2CC[C@@]3(C)[C@@H](CC[C@]4(C)[C@@H]3C=C[C@]35OC[C@@]6(CCC(C)(C)C[C@H]63)[C@@H](O)C[C@]54C)[C@]2(C)CO)[C@H](O)[C@@H](O[C@@H]2O[C@H](CO)[C@@H](O)[C@H](O)[C@H]2O)[C@H]1O [Saikosaponin a] | -0.305 |
| CCCCCCCC/C=C\CCCCCCCC(=O)OCC(COC(=O)CCCCCCC/C=C\CCCCCCCC)OC(=O)CCCCCCC/C=C\CCCCCCCC [Glycerol Trioleate] | -0.000616 |
| C[C@]12C[C@@H](O)[C@@H]3C[C@@]1(O[C@@H]1O[C@H](CO)[C@@H](O)[C@H](O)[C@H]1O)[C@@]3(COC(=O)c1ccccc1)C(=O)O2 [Albiflorin] | 0.0446 |
| COc1c2c(cc3oc(C)cc(=O)c13)O[C@H](C(C)(C)O)C2 [5-O-Methylvisamminol] | -0.159 |
| CC1CCC(C(C)C)C(O)C1 (racemic) [dl-Menthol] | 0.0823 |
| Cc1cc(O)c(C(=O)CCC(C)C)c(=O)o1 [Pogostone] | -0.0825 |
| C[C@@]12C[C@H](c3ccoc3)O[C@@]13C[C@H](OC3=O)[C@H]1[C@H]2C[C@@H]2C[C@H]1C(=O)O2 [Diosbulbin B] | -0.0688 |
| C=C[C@@H]1[C@@H](O[C@@H]2O[C@H](CO)[C@@H](O)[C@H](O)[C@H]2O)OC=C(C(=O)OC)[C@@H]1CCOC(=O)c1cc(O)c(O)c(O)c1 [Cornuside I] | -0.0558 |
| C=C[C@H]1[C@H](O[C@@H]2O[C@H](CO)[C@@H](O)[C@H](O)[C@H]2O)OC=C2C(=O)OCC[C@]21O [Swertiamarin] | -0.0365 |
| C=C1CCC[C@]2(C)C[C@]3(O)OC(=O)C(C)=C3C[C@@H]12 [Atractylenolide Ⅲ] | 0.0709 |
| COC(=O)C1=CO[C@@H](O)[C@@H]2C(CO)=CC[C@H]12 [Genipin] | -0.0273 |

From the supplement of paper PMC7380943
